# Reference: PubChem BioAssay
# The source made the active and inactive calls.
# Experiments:
# [1] = small molecules captured by biotinylated probe aFSTL3 – biochemical, small-molecule microarray, fluorescence 635/667, stem cell growth factor project, primary screen (AID 1064); conditions: higher = more signal;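 further: measures binding of the biotinylated anti-FSTL3 antibody to printed compounds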
# [2] = binders from COS7 lysate, DM2A8 probe, primary screen, torsin A project, cell lysate, small-molecule microarray, fluorescence 635/667 (AID 1065); conditions: higher = more signal, COS7 lysate expressing mutant human TOR1A
# [3] = small molecules captured by biotinylated probe aFGF2 – biochemical, small-molecule microarray, fluorescence 635/667, stem cell growth factor project, primary screen (AID 1067); conditions: higher = more signal;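 further: measures binding of biotinylated aFGF2 protein to printed compounds on slides; z-score merges feature fluorescence and signal-to-noise across triplicate slides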
# [4] = small molecules captured by biotinylated probe aFGF10 – biochemical, small-molecule microarray, fluorescence 635/667, stem cell growth factor project, primary screen (AID 1071); conditions: higher = more signal;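 further: score merges 667 nm spot intensity and signal to noise from triplicate slides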
# [5] = biological target: Neurogenic locus notch homolog protein 2 (Homo sapiens) (UniProt Q04721); assay: small molecules binding Notch2 protein – biochemical, small-molecule microarray, 635 nm fluorescence, stem cell growth factors, primary screen (AID 1073); conditions: higher = more signal
# [6] = biological target: Pro-neuregulin-1, membrane-bound isoform (Homo sapiens) (UniProt Q02297); assay: small molecules binding neuregulin-1 protein – biochemical, small-molecule microarray, fluorescence 635/667, psychiatric disease protein project, primary screen (AID 1075); conditions: NRG1 binding, 635 nm fluorescence, higher = more signal;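 further: score combines 667 nm spot fluorescence with signal to noise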
# Pro-neuregulin-1, membrane-bound isoform (Homo sapiens), sequence (Q02297 whole entry, looked up, the tested form may be a part, canonical isoform): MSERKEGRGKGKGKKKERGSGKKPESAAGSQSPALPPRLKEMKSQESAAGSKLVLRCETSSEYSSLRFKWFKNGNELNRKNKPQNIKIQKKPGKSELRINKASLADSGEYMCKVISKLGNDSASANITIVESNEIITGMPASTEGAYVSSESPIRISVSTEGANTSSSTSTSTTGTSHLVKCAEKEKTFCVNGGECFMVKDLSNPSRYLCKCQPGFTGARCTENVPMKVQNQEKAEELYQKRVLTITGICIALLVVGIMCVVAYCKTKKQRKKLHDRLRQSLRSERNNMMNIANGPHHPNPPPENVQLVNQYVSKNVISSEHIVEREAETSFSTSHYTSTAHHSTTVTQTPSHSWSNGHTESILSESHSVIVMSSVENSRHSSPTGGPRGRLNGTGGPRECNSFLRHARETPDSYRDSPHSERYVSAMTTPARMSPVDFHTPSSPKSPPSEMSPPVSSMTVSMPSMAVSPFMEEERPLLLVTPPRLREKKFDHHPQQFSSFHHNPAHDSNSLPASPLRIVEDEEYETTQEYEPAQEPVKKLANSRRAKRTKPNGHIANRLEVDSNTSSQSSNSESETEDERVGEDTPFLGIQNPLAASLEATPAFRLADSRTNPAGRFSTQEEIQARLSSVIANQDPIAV
# [7] = test system: Neuregulin-1 EGF-like domain; assay: small molecules binding NRG1 EGF domain – biochemical, small-molecule microarray, 635 nm fluorescence, primary screen (AID 1081); conditions: higher = more signal;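 further: binding of the protein to compounds printed on small-molecule microarray slides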
# [8] = FRG1 expression reporter modulators in myotubes – cell-based, C2C12 myotubes, firefly/Renilla luciferase, luminescence, FRG1 inhibition for FSHD, primary screen (AID 1084); conditions: FRG1 promoter luciferase, higher = more signal, called active from +8 up or from −8 down
# [9] = small molecules captured by biotinylated probe aFST – biochemical, small-molecule microarray, fluorescence 635/667, stem cell growth factor project, primary screen (AID 1086); conditions: higher = more signal;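 further: score merges 667 nm fluorescence with signal-to-noise of each printed compound spot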
# [10] = binders of probe aHhip on microarray, primary screen, stem cell growth factor project, biochemical, small-molecule microarray, fluorescence 635/667 (AID 1087); conditions: higher = more signal;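 further: score merges spot fluorescence at 667nm with spot signal to noise ratio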
# [11] = test system: PRMT1 (protein arginine N-methyltransferase 1); assay: small molecules binding arginine methyltransferase PRMT1 – biochemical, small-molecule microarray, 635 nm fluorescence, primary screen (AID 1088); conditions: higher = more signal;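 further: binding of Prmt1 protein to compounds spotted on small-molecule microarray slides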
# [12] = growth effects on S. cerevisiae YJM789 – YJM789 clinical isolate, OD600, 24 h, basal, primary screen (AID 1089); conditions: higher = more signal, called active from +8 up or from −8 down;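 further: growth of clinical yeast isolate S. cerevisiae YJM 789 seeded 1000 cells per well; test concentration not given here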
# [13] = S. pombe growth modifiers, basal conditions – strain 972, OD600, 24 h, no modulator, primary screen (AID 1090);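 further: basal condition with compound alone and no growth modifier present; test concentration not given here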; conditions: S. pombe 972 growth, higher = more signal, called active from +8 up or from −8 down
# [14] = budding yeast growth modifiers under rapamycin – strain BY4716, OD600, 96 h, primary screen (AID 1091); further: test concentration not given here; conditions: S. cerevisiae BY4716 + rapamycin, higher = more signal, called active from +8 up or from −8 down
# [15] = biological target: Torsin-1A-interacting protein 2 (Homo sapiens) (UniProt Q8NFQ8); assay: small molecules binding lysate-expressed LULL1 – cell lysate, human LULL1 lysate, 635/667 nm fluorescence, primary screen (AID 1092); conditions: small-molecule microarray, hLULL1 lysate binding, 635 nm fluorescence; higher = more signal;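 further: probe is lysate of COS7 cells overexpressing human LULL1; score merges per-feature 667 nm fluorescence with signal-to-noise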
# Torsin-1A-interacting protein 2 (Homo sapiens), sequence (Q8NFQ8 whole entry, looked up): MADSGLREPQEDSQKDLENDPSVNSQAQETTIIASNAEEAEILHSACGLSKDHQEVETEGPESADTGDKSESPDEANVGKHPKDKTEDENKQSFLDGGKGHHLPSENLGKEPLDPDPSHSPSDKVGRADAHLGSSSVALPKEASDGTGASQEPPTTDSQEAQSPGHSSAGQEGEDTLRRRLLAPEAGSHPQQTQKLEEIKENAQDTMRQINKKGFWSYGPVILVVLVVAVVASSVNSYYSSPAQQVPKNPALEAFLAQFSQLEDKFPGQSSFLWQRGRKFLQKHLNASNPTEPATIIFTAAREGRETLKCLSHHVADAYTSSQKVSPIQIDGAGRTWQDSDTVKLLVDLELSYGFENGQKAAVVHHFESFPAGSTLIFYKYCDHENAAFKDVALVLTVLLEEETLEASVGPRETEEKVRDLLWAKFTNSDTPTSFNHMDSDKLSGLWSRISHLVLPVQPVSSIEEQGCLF
# [16] = optical density change of DRC41 E. coli – strain DRC41, OD650, 24 h, E. coli filamentation project, primary screen (AID 1093);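 further: MC1000 strain lacking acrAB efflux and sulA so SOS filamentation is blocked; test concentration not given here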; conditions: E. coli DRC41 growth, higher = more signal, called active from +8 up or from −8 down
# [17] = probe aLefty2 binding to arrayed compounds – biochemical, biotinylated probe, 635/667 nm fluorescence, primary screen (AID 1094); conditions: small-molecule microarray, higher = more signal;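 further: score merges spot fluorescence near 667 nm with spot signal-to-noise ratio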
# [18] = test system: Noggin (protein binding on small-molecule microarray); assay: small molecules binding Noggin protein – biochemical, 635/667 nm fluorescence, primary screen (AID 1095); conditions: 635 nm fluorescence, higher = more signal;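 further: score merges 667 nm feature fluorescence with signal to noise over triplicate slides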
# [19] = biological target: Neurogenic locus notch homolog protein 3 (Homo sapiens) (UniProt Q9UM47); assay: small molecules binding NOTCH3 protein – biochemical, 635/667 nm fluorescence, primary screen (AID 1096); conditions: small-molecule microarray, 635 nm fluorescence, higher = more signal
# Neurogenic locus notch homolog protein 3 (Homo sapiens), sequence (Q9UM47 whole entry, looked up): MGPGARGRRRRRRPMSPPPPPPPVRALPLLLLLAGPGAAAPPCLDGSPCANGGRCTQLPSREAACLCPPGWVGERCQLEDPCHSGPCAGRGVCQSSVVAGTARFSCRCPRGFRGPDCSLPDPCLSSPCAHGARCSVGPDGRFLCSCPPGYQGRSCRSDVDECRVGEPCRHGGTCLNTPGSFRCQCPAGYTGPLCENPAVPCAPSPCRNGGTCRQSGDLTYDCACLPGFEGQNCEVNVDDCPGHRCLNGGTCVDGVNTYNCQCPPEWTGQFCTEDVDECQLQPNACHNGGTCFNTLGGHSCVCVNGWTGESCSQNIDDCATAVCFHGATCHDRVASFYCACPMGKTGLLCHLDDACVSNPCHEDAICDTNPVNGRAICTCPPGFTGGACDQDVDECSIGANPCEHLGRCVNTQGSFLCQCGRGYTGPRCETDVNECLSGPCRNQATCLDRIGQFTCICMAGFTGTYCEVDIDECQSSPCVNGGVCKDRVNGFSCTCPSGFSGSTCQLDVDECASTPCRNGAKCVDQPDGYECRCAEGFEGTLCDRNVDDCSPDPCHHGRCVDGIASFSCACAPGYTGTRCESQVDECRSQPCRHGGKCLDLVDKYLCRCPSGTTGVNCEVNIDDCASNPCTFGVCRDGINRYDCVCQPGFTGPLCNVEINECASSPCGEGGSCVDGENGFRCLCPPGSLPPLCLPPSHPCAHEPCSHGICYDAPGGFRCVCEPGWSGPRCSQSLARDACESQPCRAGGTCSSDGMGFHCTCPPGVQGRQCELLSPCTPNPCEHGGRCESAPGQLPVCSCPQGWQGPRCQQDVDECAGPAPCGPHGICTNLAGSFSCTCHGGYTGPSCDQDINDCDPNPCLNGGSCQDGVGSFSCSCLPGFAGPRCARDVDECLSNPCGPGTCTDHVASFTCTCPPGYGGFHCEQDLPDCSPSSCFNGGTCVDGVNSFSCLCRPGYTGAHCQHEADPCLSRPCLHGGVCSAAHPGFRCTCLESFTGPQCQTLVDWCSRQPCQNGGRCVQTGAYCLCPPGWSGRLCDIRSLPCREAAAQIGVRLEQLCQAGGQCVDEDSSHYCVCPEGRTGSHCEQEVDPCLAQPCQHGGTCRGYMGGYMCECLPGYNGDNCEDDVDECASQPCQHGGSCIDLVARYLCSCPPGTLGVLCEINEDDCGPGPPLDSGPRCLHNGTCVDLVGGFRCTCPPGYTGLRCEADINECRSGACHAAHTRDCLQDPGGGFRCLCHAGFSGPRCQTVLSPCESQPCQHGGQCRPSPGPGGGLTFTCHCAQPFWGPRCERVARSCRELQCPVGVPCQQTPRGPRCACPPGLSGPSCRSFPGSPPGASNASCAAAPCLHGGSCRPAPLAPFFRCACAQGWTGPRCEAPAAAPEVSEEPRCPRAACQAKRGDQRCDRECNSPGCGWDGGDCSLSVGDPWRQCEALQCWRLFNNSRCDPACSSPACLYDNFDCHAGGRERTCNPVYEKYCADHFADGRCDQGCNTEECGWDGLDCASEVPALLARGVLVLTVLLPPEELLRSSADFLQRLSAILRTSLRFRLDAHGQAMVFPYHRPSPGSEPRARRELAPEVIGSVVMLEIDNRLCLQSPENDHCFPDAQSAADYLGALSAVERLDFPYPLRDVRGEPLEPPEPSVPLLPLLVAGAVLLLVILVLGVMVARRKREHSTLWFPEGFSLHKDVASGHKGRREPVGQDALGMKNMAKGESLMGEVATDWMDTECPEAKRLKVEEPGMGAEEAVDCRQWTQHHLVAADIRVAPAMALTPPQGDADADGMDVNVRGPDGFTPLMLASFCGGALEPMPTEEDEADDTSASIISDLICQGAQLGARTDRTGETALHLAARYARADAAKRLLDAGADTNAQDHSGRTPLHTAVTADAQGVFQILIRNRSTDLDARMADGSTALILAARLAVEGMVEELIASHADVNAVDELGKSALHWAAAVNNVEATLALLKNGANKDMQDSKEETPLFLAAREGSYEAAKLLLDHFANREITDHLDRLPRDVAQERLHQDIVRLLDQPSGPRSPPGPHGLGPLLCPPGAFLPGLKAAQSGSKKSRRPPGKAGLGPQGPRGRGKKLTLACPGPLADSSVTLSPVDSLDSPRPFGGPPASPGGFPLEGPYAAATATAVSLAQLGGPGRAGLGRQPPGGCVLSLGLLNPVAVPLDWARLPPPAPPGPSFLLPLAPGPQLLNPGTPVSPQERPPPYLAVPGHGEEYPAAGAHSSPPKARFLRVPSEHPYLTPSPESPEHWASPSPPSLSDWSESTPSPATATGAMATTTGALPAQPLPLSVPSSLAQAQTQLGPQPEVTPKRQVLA
# [20] = probe aEGFR binding to arrayed compounds – biochemical, biotinylated probe, 635/667 nm fluorescence, primary screen (AID 1097); conditions: small-molecule microarray, higher = more signal;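 further: probe is a biotinylated anti-EGFR antibody binding compounds printed on slides; score combines fluorescence near 667 nm and signal to noise of each spot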
Structure (SMILES),composite z-score [1],composite z-score [2],composite z-score [3],composite z-score [4],composite z-score [5],composite z-score [6],composite z-score [7],z-score [8],composite z-score [9],composite z-score [10],composite z-score [11],z-score [12],z-score [13],z-score [14],composite z-score [15],z-score [16],composite z-score [17],composite z-score [18],composite z-score [19],composite z-score [20]
CCOC(=O)[C@H](Cc1ccccc1)NC(=O)CCC1CC(OC(=O)NCc2cccc3ccccc23)CC2(CCCC(COC(=O)NCc3ccc4c(c3)OCO4)O2)O1 (stereo not given in full),-0.341,-0.261,-0.0391,0.694,0.305,0.188,1.07,1.4 (inactive),0.0918,-0.134,-0.0058,0.549 (inactive),-0.02 (inactive),0.743 (inactive),1.8,0.951 (inactive),-0.139,0.453,0.227,0.104
CC(=O)OC[C@H]1O[C@H](CC=NO[C@@H](C)c2cc(-c3c(C)cc(C)cc3C)no2)C=C[C@@H]1OC(C)=O,-0.357,-0.264,-0.1,0.149,0.0166,-0.291,-0.736,1.03 (inactive),-0.122,-0.0994,-0.0654,0.208 (inactive),-0.0489 (inactive),0.523 (inactive),-0.382,-0.542 (inactive),-0.212,0.342,0.106,-0.0662
COC(=O)C(C(=O)OC)C1CCCC(=O)C1 (stereo not given),-0.414,1.45,-0.0611,0.353,0.329,-0.146,-0.127,0.335 (inactive),0.406,-0.264,-0.734,0.069 (inactive),0.389 (inactive),0.751 (inactive),0.291,-0.195 (inactive),-0.0362,0.365,0.655,-0.0952
CC(C)CON=C1C[C@@H](O)[C@@H](O)[C@@H]2[C@@H]3C(=O)N(C(C)(C)C)C(=O)[C@@H]3CC[C@@H]12,-0.7,2.77,-0.243,-0.541,-0.483,-0.517,0.694,0.0071 (inactive),-0.0117,-0.303,1.37,0.118 (inactive),-0.182 (inactive),-0.147 (inactive),-0.495,0.222 (inactive),-0.317,1.02,-0.269,-0.0638
COC(=O)[C@H](C)NC(=O)CCC1CC(OC(=O)NCCc2ccc(F)cc2)CC2(CCCC(COC(=O)NCC3CCCCC3)O2)O1 (stereo not given in full),-0.429,0.437,-0.116,0.605,1.32,0.618,1.06,0.617 (inactive),0.486,-0.143,1.49,-0.797 (inactive),-0.781 (inactive),0.689 (inactive),2.16,-0.718 (inactive),-0.139,0.883,1.06,0.0207
CC(C)[C@@H](OCc1ccccc1)[C@H](C)C=NOC[C@@H](O)[C@H]1O[C@@H]2OC(C)(C)O[C@@H]2[C@H]1O,-0.365,0.116,-0.198,0.492,0.25,0.125,0.361,0.417 (inactive),0.307,-0.0645,0.763,0.87 (inactive),1.05 (inactive),0.821 (inactive),0.758,0.517 (inactive),-0.132,1.07,0.676,-0.0828
CC(C)(C)N1C(=O)[C@H]2[C@H]3[C@H](O)[C@H](O)CC(=NNC(=O)OCc4ccccc4)[C@H]3CC[C@H]2C1=O,-0.642,0.0714,-0.0684,0.559,0.389,0.26,0.748,-0.0034 (inactive),-0.0777,-0.169,1.3,0.272 (inactive),-1.49 (inactive),-0.391 (inactive),1.39,0.0955 (inactive),-0.191,0.683,0.4,-0.0051
COc1ccc(O[C@H]2C=C[C@@H](c3ccccc3)O[C@@H]2CON=C2c3cc(OC)ccc3O[C@H](c3cccc(OC)c3)[C@H]2O)cc1,-0.661,0.354,-0.201,-0.054,1.38,-0.139,0.463,1.82 (inactive),0.34,-0.226,0.554,-0.0549 (inactive),0.281 (inactive),-0.0588 (inactive),0.585,0.0551 (inactive),-0.231,1.4,0.927,-0.171
C#CCCCON=C1C[C@@H](O)[C@@H](O)[C@@H]2[C@@H]3C(=O)N(C[C@@H]4CCCO4)C(=O)[C@@H]3CC[C@@H]12,-0.499,0.153,-0.0909,0.691,0.922,0.404,0.275,0.737 (inactive),-0.0371,0.0373,0.345,-0.281 (inactive),0.504 (inactive),-0.747 (inactive),0.379,0.133 (inactive),-0.119,0.595,0.752,-0.0436
CCN1C(=O)[C@H]2[C@H]3[C@H](O)[C@H](O)CC(=NOC[C@@H](O)[C@H]4O[C@@H]5OC(C)(C)O[C@@H]5[C@H]4O)[C@@H]3CC[C@H]2C1=O,-0.635,-0.112,-0.173,0.242,0.352,0.12,-0.0114,-0.116 (inactive),0.156,-0.291,-0.556,0.141 (inactive),0.234 (inactive),0.33 (inactive),-0.0973,0.454 (inactive),-0.159,0.0713,-0.124,-0.0685
